# Compound activity deposited in PubChem by several laboratories.
# The list is not random: actives were taken first. Their share in the collection is about 2%.
# LGR2 antag = inhibitors of bursicon-induced Drosophila LGR2 receptor cAMP signaling. HEK293 LGR2, CRE-luciferase, bursicon-stimulated, 4 h. inhibition, % at 9.99 µM. 380,000 compounds, 0.35% hits;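 active = drop in luminescence signal, shown as inhibition above about 50% in the replicate tests, limit read from the data, passing the limit was not always enough; inconclusive = probably only some replicates passing the limit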;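 note: agonist challenge used bursicon conditioned medium at about half maximal strength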
# EWS-Fli inh = blocks EWS/Fli oncoprotein-driven transcription; A673 NR0B1-luciferase reporter, viability-normalised; inhibition, % at 12.6 µM; 350,000 compounds, 0.67% hits; AID 651661;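 active = mean inhibition of at least 50% after viability correction, with every replicate also passing that limit; inconclusive = mean reaches 50% but only one of two replicates passes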;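 note: firefly luciferase signal divided by Alamar Blue viability fluorescence both relative to DMSO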
# PAX8 reporter = inhibitors of PAX8 transcriptional activity in RMG-I cells; AID 652154; 360,000 compounds, 1.2% hits; RMG-I TPO-luciferase reporter, SteadyGlo, 24 h; inhibition, % at 12.6 µM;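 active = mean replicate inhibition at least 60% with every replicate also reaching 60%; inconclusive = only one of the two criteria is met; inactive = mean below 60% and not all replicates reaching 60%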;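 note: luciferase light reporting Pax8 driven TPO promoter activity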
# Shn3 3UTR inh = reduces Shn3 3'UTR luciferase signal in osteoblasts. Clone20 osteoblast Shn3 3'UTR firefly luciferase, 24 h. inhibition, % at 12.5 µM. 360,000 compounds, 0.52% hits. AID 588674;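 active = mean inhibition of at least 75% with every replicate also reaching 75%; inconclusive = mean inhibition at least 75% but some replicate below; inactive = mean inhibition below 75%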
# KKLEB cytotox = reduces viability of KKLEB cystic fibrosis airway cells; KKLEB CF airway cells viability, ATPlite luminescence, overnight; hits give low values; cells stimulated with P. aeruginosa culture filtrate; activity change (cytotoxicity), % at 5 µM; 360,000 compounds, 0.36% hits; AID 602141;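 active = corrected activity change at or below -50% at 5 µM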
# CF NFkB block = cystic fibrosis NF-kB activation inhibition. 360,000 compounds, 0.86% hits. AID 588850. inhibition, % at 5 µM. KKLEB NF-kB-GFP reporter, PAF-induced, GFP fluorescence overnight;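 active = at least 50% inhibition at 5 µM, scaled per plate between neutral and stimulator controls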;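 note: PAF is a Pseudomonas aeruginosa culture filtrate used as stimulus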
# DNA binder FP = binds DNA displacing acridine orange. AC35, µM (highest dose often 68 µM). shares compounds with EWS-Fli inh. salmon sperm DNA acridine orange fluorescence polarization. 640 compounds, 2% hits;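 active = fitted curve reaches a 35% signal fall AC35 below twice the sample's top valid tested dose, actives reach about 48 µM in these data; inactive = the rest, including activity in the rising direction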;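 note: lower polarization ratio signals compound binding to DNA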
# Hits are given with their value; 0 = inactive; ? = inconclusive; - = not tested or not shown.
SMILES,LGR2 antag,EWS-Fli inh,PAX8 reporter,Shn3 3UTR inh,KKLEB cytotox,CF NFkB block,DNA binder FP
CCOc1ccc(NC(=O)C(=O)N/N=C\c2ccc(CNS(=O)(=O)c3ccccc3)o2)cc1,0,86,0,0,0,0,0
COc1ccc(-n2cc(-c3ccccc3)[n+]3c2CCCCC3)cc1,0,0,0,0,0,0,-
COc1ccc(N=C2C(=O)Nc3ccc(C)c(Br)c32)cc1,0,70,0,0,0,0,0
CO[C@H]1CC[C@@H]2CCOc3c(C#N)cccc3C(=O)N(C)[C@@H](C)C(=O)N(C)C[C@H]1O2,0,0,0,-,-,-,-
CC=Cc1ccc2n(c1=O)C[C@H]1[C@H](CO)[C@@H](C(=O)NCc3ccccc3)[C@@H]2N1C (mixture of isomers),0,0,-,-,-,-,-
C[C@H](CO)N1C[C@H](C)[C@H](CN(C)Cc2ccc(C(F)(F)F)cc2)Oc2c(NS(=O)(=O)c3ccc(Cl)cc3)cccc2C1=O,0,59.7,-,-,-,-,0
CN(C)CCCNC(=O)C[C@H]1CC[C@@H]2[C@@H](COc3ccc(NC(=O)C4CCC4)cc3C(=O)N2C)O1,0,0,0,-,-,-,-
Cc1noc(C)c1S(=O)(=O)N(C)C[C@H]1Oc2c(NC(=O)C3CC3)cccc2C(=O)N([C@H](C)CO)C[C@H]1C,0,0,0,-,-,-,-
Cc1ccccc1N1C(=O)CC(Sc2nnc(-c3ccccc3)o2)C1=O (centres undefined),-,-,-,0,0,0,-
Cc1cc(C(=O)Nc2ccc3c(c2)C(=O)N(C)[C@@H]2CC[C@H](CC(=O)N[C@H](C)c4ccccc4)O[C@H]2CO3)no1,0,58,0,-,-,-,0
CCNC(=O)[C@@H]1[C@@H](CO)[C@@H]2Cn3c(ccc(C4=CCCCC4)c3=O)[C@H]1N2CC,0,-,-,-,-,-,0
C[C@@H]1CN([C@@H](C)CO)C(=O)c2cc(NC(=O)C3CCCCC3)ccc2O[C@@H](C)CCCCO[C@H]1CN(C)C(=O)Nc1ccccc1,0,0,0,-,-,-,-
CCCCCCCCNC(C)C(O)c1ccc(SC(C)C)cc1 (centres undefined),0,59,0,96,0,0,0
O=C(O)CSCC(=O)Nc1ccc(Cl)cc1C(F)(F)F,0,0,0,0,0,0,-
CCOc1ccc(-c2cc(C(=O)N3CCN(C)CC3)c3ccccc3n2)cc1,0,-,-,0,0,0,-
CCc1ccc(N2C=C(C(=O)OC)C(c3ccc(OC)cc3)C(C#N)=C2N)cc1 (centres undefined),0,54,0,-,-,-,0
O=C(Nc1ccc(F)cc1)N1CCCCN2[C@@H](CO)[C@H](c3ccc(C4=CCCCC4)cc3)[C@@H]2C1,0,51.6,0,-,-,-,0
COc1ccc(C=C2CCc3ccccc3C2=O)cc1,0,70,0,0,-52,0,0
O=c1ccc2ccccc2c2ccccc12,0,63.0,88.4,0,0,64.6,0
Cc1noc(C)c1C(=O)Nc1sccc1C(N)=O,0,76.4,0,0,0,0,0
O=c1cc(-c2ccccc2)oc2ccc3ccccc3c12,101.2,80.7,90.7,0,-67.0,0,0
CC1(C)N=C(N)N=C(N)N1c1ccc(CCCCc2ccccc2)cc1,0,57,68,89,0,0,0
Cn1ccc2cc(-c3ccc4ncnc(NCc5cccs5)c4c3)ccc21,-,51,83,0,0,0,0
COc1ccc(-c2cc(CNc3nc(NC(C)C)nc4cc(-c5ccccc5)sc34)on2)cc1,0,53.9,103.7,0,0,0,0
C[C@@H]1CN([C@@H](C)CO)C(=O)c2cc(NS(C)(=O)=O)ccc2O[C@@H](C)CCCCO[C@H]1CN(C)C(=O)c1ccncc1,0,0,-,-,-,-,-
SMILES,LGR2 antag,EWS-Fli inh,PAX8 reporter,Shn3 3UTR inh,KKLEB cytotox,CF NFkB block,DNA binder FP
COc1ccccc1/C=N/NC(=O)c1ccc(C)nc1,0,0,0,0,0,0,-
COc1ccc(S(=O)(=O)N2CCCc3nc(-c4ccc(F)cc4)ccc32)cc1,0,60.0,0,-,-,-,0
CN(c1cccnc1)c1ncnc2[nH]ncc12,0,0,0,0,0,0,-
C[C@@H]1CN([C@@H](C)CO)C(=O)c2c(c3ccccc3n2C)-c2ccccc2CO[C@@H]1CN(C)Cc1ccc2c(c1)OCO2,0,0,0,-,-,-,-
COC(=O)C[C@@H]1CC[C@H]2[C@H](COc3ccc(NC(=O)Nc4ccc(C#N)cc4)cc3C(=O)N2C)O1,0,86.8,0,-,-,-,0
CCC(=O)N1CC2(C1)[C@@H](c1ccccc1)[C@H](CO)N2C(=O)c1cccnc1,0,0,0,-,-,-,-
C(=Cc1c[nH]c2ccccc12)c1ccc2ccccc2n1,88.6,67.4,0,0,0,0,0
